Source: PubChem
ABHD5 PLIN5 PPI = ABHD5-PLIN5 interaction inhibitors, primary screen, cell lysate, split luciferase complementation, luminescence; Split G. princeps luciferase complementation, 4 h; actives 0.78% (n = 360,000); Perilipin-5 (Homo sapiens) + 1-acylglycerol-3-phosphate O-acyltransferase ABHD5 (Homo …; AID 602281, 2012; inhibition, % at 4 µM;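 active = inhibition above the mean inhibition across every tested compound plus 3 SD, cut at about 22% in these data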;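 also: 0% = DMSO only wells and the 100% control is not disclosed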
NTR1 agonist = agonists of human NTR1, primary screen, imaging, U2OS cells, beta-arrestin-GFP, high content. activation, % at 20 µM. NTR1-U2OS beta-arrestin-GFP spot imaging, agonist mode. actives 0.17% (n = 330,000). Neurotensin receptor type 1 (Homo sapiens), P30989;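 active = activation at or above 40% of the spot to cytoplasm intensity ratio, with at least 20 cells analyzed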;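 also: 0% = DMSO without peptide and 100% = 100 nM NTR1 peptide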
B2AR ag = beta2AR agonists driving receptor internalization, primary screen, cell-based, FAP fluorogen, flow cytometry | Beta-2 adrenergic receptor (Homo sapiens), P07550 | Am2.2-beta2AR cells | response, % (test concentration not listed) | actives 0.43% (n = 340,000);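 active = response above a set limit, near 3 SD of response in nonfluorescent compounds, cut at about 42% in these data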
Target sequence (P07550 whole entry, looked up): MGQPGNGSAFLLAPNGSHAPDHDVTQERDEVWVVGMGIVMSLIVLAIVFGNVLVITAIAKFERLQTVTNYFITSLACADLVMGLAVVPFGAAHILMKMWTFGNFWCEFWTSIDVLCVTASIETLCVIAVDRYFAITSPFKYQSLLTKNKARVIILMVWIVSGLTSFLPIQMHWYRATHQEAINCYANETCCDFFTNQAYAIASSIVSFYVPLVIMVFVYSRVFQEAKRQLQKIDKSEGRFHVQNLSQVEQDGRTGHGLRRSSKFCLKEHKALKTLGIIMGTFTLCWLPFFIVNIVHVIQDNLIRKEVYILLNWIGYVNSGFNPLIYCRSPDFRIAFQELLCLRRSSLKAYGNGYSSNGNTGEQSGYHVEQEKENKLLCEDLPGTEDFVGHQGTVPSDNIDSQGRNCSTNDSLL
m5-HT2A agonist = mouse Htr2a agonists via beta-arrestin recruitment, primary screen, cell-based, luminescence; 5-hydroxytryptamine receptor 2A (Mus musculus), P35363; CHO-K1 mHTR2A beta-arrestin complementation; percent of 30 µM serotonin response; activation, % at 7.6 µM; actives 0.66% (n = 360,000); AID 624169, 2012;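 active = activation above a run cutoff, the mean activation of all tested compounds plus 3 SD, cut at about 14% in these data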;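 also: 0% = plate median of compound wells and 100% = 30 µM serotonin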
Granule exo inh = LAMP-1 surface exposure blockers, TALL-104 cells – cell-based, flow cytometry, MLPCN library, primary screen | TALL-104 LAMP-1 surface exposure; cells stimulated with thapsigargin and PMA | AID 651702, 2012 | inhibition, % at 10 µM | actives 0.66% (n = 360,000);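 active = inhibition above about 55%, limit read from the data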
B2AR ag CP1 = beta2AR agonists via receptor internalization, confirmation, cell-based, FAP fluorogen, flow cytometry, single point, cherry pick 1 | shares compounds with B2AR ag | Am2.2-beta2AR cells, FAP surface receptor; active compounds read low | actives 25% (n = 1,100) | AID 540358, 2011 | percent response (surface receptor), % at 10 µM;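 active = surface receptor percent response at or below 58%, roughly 3 SD from nonfluorescent compounds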
FAP fluor counter = flagged in Am2.2 fluorescence counterscreen for beta-2AR agonists; shares compounds with B2AR ag; Am2.2 cells, FAP fluorogen flow cytometry; active compounds read low; calls only at 10 µM; 1,100 tested, under 10 active; AID 588765;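 active = percent response below a set limit in fluorescence channel 1 and below 50% in channel 8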
Starred values were filed as active, the others as inactive; i = inactive; x = not tested or not shown. Sampled rows, rich in hits. Any-hit rate of the full collection: about 2.3%.

SMILES | ABHD5 PLIN5 PPI | NTR1 agonist | B2AR ag | m5-HT2A agonist | Granule exo inh | B2AR ag CP1 | FAP fluor counter
Cc1nc([N+](=O)[O-])cn1CC(O)c1ccc(F)cc1 (stereo not drawn) | 1.9 | -0.3 | -14.8 | 1.6 | -2.7 | x | x
O=[N+]([O-])c1ccc2nc(CCCc3nc4ccc([N+](=O)[O-])cc4[nH]3)[nH]c2c1 | -0.2 | -1.1 | 54.4* | -3.3 | 1.7 | 120.9 | i
Cc1cc2c(cc1C)CSC(c1ccc3ccccc3c1O)SC2 | -10.9 | 10.5 | 6.0 | -3.3 | -4.0 | x | x
COc1ccccc1CNC(=O)CN1CCN(c2ccc(C(C)=O)cc2)CC1 | 6.0 | 1.1 | 54.2* | 3.9 | -9.2 | 118.0 | i
O=C(CSCC(=O)OCC(=O)c1ccc(Br)cc1)Nc1ccc(Br)cc1 | 4.5 | -2.1 | -0.6 | 1.1 | -1.6 | x | x
N#Cc1cc(-c2ccccc2)nnc1Oc1ccccc1Cl | -2.9 | 7.3 | 57.2* | -4.1 | 0.1 | 18.5* | i
CN(CCOc1ccc(-c2ccn(S(=O)(=O)c3cccc4ccccc34)n2)cc1)c1ccccn1 | 2.4 | 3.2 | 76.0* | 0.9 | 2.2 | 38.6* | i
O=C(CC(Nc1cccc(Cl)c1Cl)C(=O)OCC(=O)c1cccs1)c1ccccc1 (stereo not drawn) | 13.6 | 2.1 | 2.5 | 0.3 | 0.2 | x | x
COc1ccc(N=Cc2nc(-c3ccccc3)oc2OC(C)=O)cc1 | -4.7 | 2.9 | 7.5 | -0.4 | 38.8 | x | x
COc1ccccc1CNC(=O)c1sccc1C | -7.1 | 0.0 | 9.2 | -4.3 | -10.9 | x | x
Fc1ccc(Nc2nc(-c3ccncc3)nc3ccccc23)cc1F | -6.1 | 0.9 | 50.3* | 3.1 | 20.5 | 84.6 | i
CCOc1ccc(CNC(=O)c2ccc(NC(=O)C3=CSCCO3)cc2)cc1 | -8.0 | -0.5 | 105.4* | -1.8 | -10.3 | 21.4* | i
N#Cc1cc([N+](=O)[O-])ccc1N1CCCC1 | -5.6 | 2.5 | -6.4 | -1.9 | 18.2 | x | x
COc1ccc(N(C(=O)c2snc(C(N)=O)c2N)C(C(=O)NC2CCCC2)c2ccco2)c(OC)c1 (stereo not drawn) | 3.6 | 0.4 | 70.0* | -1.4 | 2.9 | 115.7 | i
COC(=O)c1ccc(CN2CCCC(CNC(=O)Cc3ccc(OC)cc3)C2)cc1 (stereo not drawn) | -3.1 | 0.2 | 1.7 | -0.7 | 2.0 | x | x
O=C(CC1Oc2ccccc2NC1=O)NCCc1ccccc1 (stereo not drawn) | 0.8 | 0.1 | 44.0* | -4.8 | 5.7 | 98.2 | i
Cc1ccc(S(=O)(=O)Nc2ccc(-c3csc(-c4ccccc4)n3)cc2)cc1 | -7.5 | 31.5 | 9.4 | 9.0 | 2.5 | x | x
CN(CC(=O)NC(=O)NCc1ccccc1)CC(=O)Nc1ccc(Cl)c(Cl)c1 | -4.9 | 4.0 | -2.8 | -3.5 | 12.7 | x | x
CC(C)Oc1ccc(C(=O)Nc2ccc(N3CCCC3)cc2)cc1 | 12.3 | 1.4 | 27.6 | 0.8 | 2.5 | x | x
CC12CCC(O)CC1=CCC1C2CCC2(C)C(c3ccn[nH]3)CCC12 (stereo not drawn) | 0.3 | x | 44.1* | 6.1 | -4.9 | 67.0 | i
NC(=O)COc1ccccc1C1=NO[C@@](CC(=O)O)(C(=O)Nc2ccc3c(c2)OCCO3)C1 | 4.9 | -0.9 | -7.2 | 7.1 | 32.8 | x | x
Cc1ccc(Sc2ncccc2C(=O)NCC(c2ccc(F)cc2)N2CCOCC2)c(C)c1 (stereo not drawn) | 2.1 | -1.0 | 46.7* | 7.7 | -2.9 | 97.1 | i
CCOC(=O)c1sc(NC(=O)CSc2n[nH]c(-c3ccncc3)n2)c(C#N)c1C | 5.2 | 0.3 | 5.8 | -0.2 | 3.1 | x | x
NC(=O)CC(NC(=O)Cc1cccc2ccccc12)c1ccc(NCCCN2CCCC2=O)c([N+](=O)[O-])c1 (stereo not drawn) | 7.5 | -6.1 | 103.0* | -4.1 | -5.8 | 16.7* | i
Cc1ccc(Cn2nc(C)c(NC(=O)CSc3nc4c(c(C(F)(F)F)n3)CCc3ccccc3-4)c2C)cc1 | -0.8 | x | 46.0* | -0.9 | 4.0 | 73.4 | i
SMILES | ABHD5 PLIN5 PPI | NTR1 agonist | B2AR ag | m5-HT2A agonist | Granule exo inh | B2AR ag CP1 | FAP fluor counter
Cc1ccc(-n2ncc3c2CC(C)(C)CC3NC(=O)CCN2CCCO2)cc1 (stereo not drawn) | 14.3 | -0.6 | 19.1 | 3.7 | -0.6 | x | x
C=CCN(c1ccccc1)S(=O)(=O)c1cccc(C(=O)NC2CCN(Cc3ccccc3)CC2)c1 | 0.5 | 0.9 | 8.9 | -11.4 | 5.9 | x | x
CC(C)(C)NC(=O)C(c1ccc(F)cc1)N(Cc1ccccc1Cl)C(=O)c1ccn[nH]1 (stereo not drawn) | 5.8 | 0.9 | -4.0 | 3.0 | 14.4 | 98.5 | i
CCCCCCn1c(=O)n2n(c1=O)[C@@H]1CN(S(=O)(=O)c3ccc(C)cc3)C[C@]1(O)[C@@H](OC(=O)Nc1cccs1)C2 | -17.0 | x | x | -1.9 | 7.9 | x | x
Clc1ccccc1CN1CCc2sccc2C1 | -5.8 | 2.5 | 5.0 | -1.3 | -0.7 | 103.9 | i
CC(C)(C(=O)O)c1ccc(C(O)CCCN2CCC(C(O)(c3ccccc3)c3ccccc3)CC2)cc1 (stereo not drawn) | 4.2 | 1.8 | -3.1 | 3.6 | x | 81.6 | i
Cc1ccc(-c2cc(-c3ccc(C)cc3O)[nH]n2)cc1 | -10.5 | 9.9 | 3.8 | -5.9 | -5.5 | x | x
Cc1ccc(C(=O)N/C(=C\c2ccc(-c3ccccc3[N+](=O)[O-])o2)C(=O)NCCN(C)C)cc1 | -7.8 | -1.4 | 15.4 | -0.4 | 40.0 | x | x
O=C(COc1ccccc1Cl)NCCCNC(=O)c1cccnc1 | -0.1 | -0.7 | -3.7 | 4.2 | -6.7 | x | x
CN(C)CCCn1cnc2c(c1=N)C(c1ccccc1)c1ccc3ccccc3c1O2 (stereo not drawn) | 17.4 | 13.7 | 44.5* | -3.5 | 24.6 | 93.7 | i
Cc1cccc(OCC(=O)Nc2ccc3c(c2)nc(CCN2CCN(C)CC2)n3C)c1 | -1.5 | -1.3 | -0.6 | -7.8 | 4.5 | 112.3 | i
CN1C(=O)C2(Nc3ccccc3-c3nc4ccccc4n32)c2ccccc21 (stereo not drawn) | 5.2 | 0.5 | 8.2 | -4.3 | 1.4 | x | x
O=C(C=Cc1ccc2c(c1)OCO2)c1ccccc1 | 17.6 | x | 9.6 | -2.6 | 15.8 | x | x
CCCCCCCC[n+]1cccc2c3ccccc3ccc21 | 16.7 | 17.2 | -4.6 | -4.6 | 28.3 | x | x
Cc1ccccc1N1CCN(c2ncnc3c2cnn3Cc2ccc(Cl)cc2)CC1 | -2.5 | 3.6 | 43.7* | 2.0 | -2.8 | 98.2 | i
COc1ccc(-c2onc(C)c2-c2ccc(C(=O)OC(C)C)o2)c(O)c1 | -13.2 | 8.4 | 3.6 | -0.2 | 7.3 | 117.6 | i
